Measured values taken from PubChem BioAssay AID1159580 (chemical genetic matrix, 2015).
Where “and” joins values, the source holds several entries; their conditions need not be identical. Equal entries are not always repeated. The whole screen tested about 5,500 compounds, of which about 2,000 (36%) were called active. About 18% were inconclusive and are not listed. Rule as the data show it: active = normalized growth mostly below about 0.91 (no sharp cut-off); inconclusive = no clear call, values can overlap the other calls; inactive = mostly above about 0.92. The list shows a part of the results.

Experiment: chemical genetic growth profiling, strain panel (AID 1159580);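 also: tested at 20 µM; growth read once vehicle control cultures reached saturation at 30 °C; 1 = growth at the plate median or of vehicle wells; lower values mean less growth of the strain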
Settings: S. cerevisiae deletion strains, growth OD

Measured: normalized growth

NCC1CCC(C(=O)O)CC1 (stereo not drawn)
inactive: locus YAL021C, strain ccr4, stronger effect = lower value 1 | locus YAL026C, strain drs2, stronger effect = lower value 0.998 | locus YAL030W, strain snc1, stronger effect = lower value 1 | locus YBL061C, strain skt5, stronger effect = lower value 0.979 | locus YBR009C, strain hhf1, stronger effect = lower value 0.992 | locus YBR021W, strain FUR4, stronger effect = lower value 0.988 | locus YBR023C, strain chs3, stronger effect = lower value 0.992 | locus YBR171W, strain sec66, stronger effect = lower value 0.986 | locus YBR229C, strain ROT2, stronger effect = lower value 1 | locus YBR231C, strain swc5, stronger effect = lower value 0.988 | locus YBR279W, strain paf1, stronger effect = lower value 1.01 | locus YCL011C, strain gbp2, stronger effect = lower value 1 | locus YCL016C, strain dcc1, stronger effect = lower value 0.993 | locus YCL029C, strain bik1, stronger effect = lower value 0.982 | locus YCL061C, strain MRC1, stronger effect = lower value 0.999 | locus YCL069W, strain vba3, stronger effect = lower value 0.991 | locus YCR088W, strain abp1, stronger effect = lower value 0.989 | locus YDL005C, strain med2, stronger effect = lower value 0.974 | locus YDL035C, strain GPR1, stronger effect = lower value 0.985 | locus YDL040C, strain nat1, stronger effect = lower value 0.972 | locus YDL074C, strain BRE1, stronger effect = lower value 1.04 | locus YDL101C, strain DUN1, stronger effect = lower value 0.996 | locus YDL134C, strain PPH21, stronger effect = lower value 0.985 | locus YDL185W, strain tfp1, stronger effect = lower value 0.965 | locus YDL192W, strain arf1, stronger effect = lower value 0.994 | locus YDR001C, strain nth1, stronger effect = lower value 0.987 | locus YDR069C, strain doa4, stronger effect = lower value 0.984 | locus YDR101C, strain arx1, stronger effect = lower value 1 | locus YDR137W, strain rgp1, stronger effect = lower value 1 | locus YDR150W, strain NUM1, stronger effect = lower value 0.986 | locus YDR159W, strain sac3, stronger effect = lower value 0.974 | locus YDR162C, strain NBP2, stronger effect = lower value 0.973 | locus YDR195W, strain ref2 0.956 | locus YDR297W, strain sur2, stronger effect = lower value 0.973 | locus YDR318W, strain mcm21, stronger effect = lower value 0.978 | locus YDR334W, strain swr1, stronger effect = lower value 1.01 | locus YDR335W, strain msn5, stronger effect = lower value 1 | locus YDR388W, stronger effect = lower value 0.999 | locus YDR392W, strain spt3, stronger effect = lower value 1 | locus YDR502C, strain sam2, stronger effect = lower value 0.996 | locus YEL003W, strain gim4, stronger effect = lower value 0.995 | locus YEL037C, strain rad23, stronger effect = lower value 0.991 | locus YEL061C, strain CIN8 (second series), stronger effect = lower value 1 | locus YEL061C, strain CIN8, stronger effect = lower value 1 | locus YER015W, strain faa2, stronger effect = lower value 0.987 | locus YER016W, strain bim1, stronger effect = lower value 0.971 | locus YER110C, stronger effect = lower value 0.988 | locus YER111C, strain swi4, stronger effect = lower value 0.978 | locus YER155C, strain BEM2 (second series), stronger effect = lower value 0.974 | locus YER155C, strain BEM2, stronger effect = lower value 0.995 | locus YER167W, strain BCK2, stronger effect = lower value 0.997 | locus YFR010W, strain ubp6, stronger effect = lower value 0.99 | locus YGL078C, strain dbp3, stronger effect = lower value 0.998 | locus YGL086W, strain mad1, stronger effect = lower value 1 | locus YGL173C, strain kem1, stronger effect = lower value 0.974 | locus YGL227W, strain vid30, stronger effect = lower value 0.998 | locus YGL240W, strain doc1, stronger effect = lower value 0.999 | locus YGL248W, strain PDE1, stronger effect = lower value 1.01 | locus YGL253W, strain hxk2, stronger effect = lower value 0.977 | locus YGR078C, strain PAC10, stronger effect = lower value 1.04 | locus YGR135W, strain pre9, stronger effect = lower value 0.96 | locus YGR252W, strain gcn5, stronger effect = lower value 1.02 | locus YHR013C, strain ard1, stronger effect = lower value 0.979 | locus YHR027C, strain rpn1, stronger effect = lower value 0.996 | locus YHR030C, strain SLT2, stronger effect = lower value 0.98 and 1.04 | locus YHR079C, strain IRE1 (second series), stronger effect = lower value 0.985 | locus YHR079C, strain IRE1, stronger effect = lower value 1.06 | locus YHR094C, strain hxt1, stronger effect = lower value 0.999 | locus YHR129C, strain ARP1, stronger effect = lower value 0.986 | locus YHR142W, strain chs7, stronger effect = lower value 0.994 | locus YHR200W, strain rpn10, stronger effect = lower value 0.973 | locus YIL066C, strain RNR3, stronger effect = lower value 1 | locus YIL073C, strain SPO22, stronger effect = lower value 0.909 | locus YIL125W, strain kgd1, stronger effect = lower value 0.995 | locus YIR030C, strain dcg1, stronger effect = lower value 0.987 | locus YJL092W, strain hpr5, stronger effect = lower value 0.986 | locus YJL095W, strain BCK1 (second series), stronger effect = lower value 0.986 | locus YJL095W, strain BCK1, stronger effect = lower value 1.04 and 1.01 | locus YJL115W, strain asf1, stronger effect = lower value 0.98 | locus YJL129C, strain trk1, stronger effect = lower value 0.997 | locus YJL134W, strain LCB3, stronger effect = lower value 0.997 | locus YJL154C, strain vps35, stronger effect = lower value 0.988 | locus YJL164C, strain tpk1, stronger effect = lower value 0.985 | locus YJL166W, strain qcr8, stronger effect = lower value 0.983 | locus YJL168C, strain set2, stronger effect = lower value 0.999 | locus YJL187C, strain SWE1 (second series), stronger effect = lower value 1.02 | locus YJR043C, strain POL32, stronger effect = lower value 1 | locus YJR066W, strain TOR1, stronger effect = lower value 0.98
